Assay outcomes: PubChem, National Center for Advancing Translational Sciences (NCATS)
Sm TGR block = inhibitors of Schistosoma mansoni thioredoxin glutathione reductase. Q962Y6. purified TGR, DTNB reduction, TNB absorbance 405 nm. Potency, µM (highest dose often 114 µM), inactives show top-dose activity change, negative = inhibition, hits mostly inhibitors. actives 3% (n = 360,000). AID 485364; note: potency is the fitted concentration of half-maximal effect; % is set by controls: 0 for no effect and ±100 for the full control effect; nearly all actives have a fitted effect of over 60% in size
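First, TGR (20 nM dispensed) and NADPH were mixed with compound. Second, a 15 min room-temperature incubation followed. Third, further NADPH and then DTNB were added to start the reaction. Finally, TNB absorbance was monitored kinetically.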
SARS PLpro yeast = inhibitors of SARS-CoV papain-like protease in yeast | S. cerevisiae expressing SARS-CoV PLpro, growth rescue | Potency, µM (top dose mostly 32.9 µM), for the others: top-dose activity, positive = growth rescue, usual class: activators | actives 0.19% (n = 330,000); calls by dose curve; note: potency is the fitted concentration of half-maximal effect; 0% is about no effect; nearly all actives have a fitted effect of over 55% in size
HCMV antiviral = inhibitors of human cytomegalovirus. HFF cells, HCMV-luciferase reporter, 72 h; hits give low values. activity change, negative = inhibition, % at 57.5 µM. actives 4.5% (n = 410,000). AID 1259415; in the data active = activity change below about -60%; inconclusive = no clear call, values can overlap the other calls; inactive = above about -39%; note: % is set by controls: 0 for no effect and ±100 for the full control effect
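Screen run at 2 compound doses on HFFs infected with reporter HCMV, MOI 1 PFU/cell. Luciferase activity from cell lysates at 72 h post infection gave inhibition relative to buffer-only and Salinomycin wells.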
Pf growth 96h = P. falciparum growth inhibition at 96 hours | P. falciparum luciferase reporter growth, 96 h | Potency, µM (titrated, usually from 28.7 µM), without a hit: top-dose activity change, negative = inhibition, actives largely listed as inhibitors | actives 6.9% (n = 320,000); note: potency is the fitted concentration of half-maximal effect; % is set by controls: 0 for no effect and ±100 for the full control effect
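96 h incubation, 37 C, 5% CO2, of luciferase-reporter P. falciparum-infected RBCs (2% hematocrit, 0.05% parasitemia final) with test compounds; endpoint luminescence.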
Pf growth 48h = P. falciparum growth inhibition at 48 hours (one generation); P. falciparum luciferase growth in erythrocytes, 48 h; Potency, µM (titrated, usually from 28.7 µM), for the others: top-dose activity change, negative = inhibition, most hits filed as inhibitors; actives 5.9% (n = 310,000); note: potency is the fitted concentration of half-maximal effect; % is set by controls: 0 for no effect and ±100 for the full control effect
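Erythrocytes infected with P. falciparum carrying an integrated firefly luciferase reporter (2% hematocrit, 0.1% parasitemia final) were exposed to compounds in RPMI 1640 with 0.5% Albumax at 37 C, 5% CO2. Growth inhibition was scored as reduced luminescence.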
HCV inh = HCV inhibition. Huh7.5.1 HCVcc-Cre infection, luciferase reporter, 44 h. actives 3.4% (n = 340,000). Potency, µM (titrated, usually from 41.8 µM), without a hit: top-dose activity change, negative = inhibition, actives largely listed as inhibitors. AID 651820; note: potency is the fitted concentration of half-maximal effect; % is set by controls: 0 for no effect and ±100 for the full control effect
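Compounds are dispensed onto cells plated 4 h earlier at 1,000 per well, with HCVcc-Cre virus (about 0.5 moi) added next. Following 44 h of culture, luminescent signal is measured for 15 sec after 15 min with substrate at room temperature.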
Starred values were filed as active, the others as inactive; [ ] = remark or other dose. Hits are enriched below; roughly 15% of the tested compounds scored in any of these assays. Unless noted, calls come from the whole dose curve; as a rule, active = well fitted curve in the direction sought with a large enough effect; inconclusive = small, poorly fitted or top-dose-only effect, or another doubt; inactive = no such curve, though single readings can be large; an effect the other way counts as inactive or inconclusive.

Results for N#Cc1ccccc1S(=O)(=O)N1CCN(C(=O)CN2CCCC2c2cccs2)CC1 (centres undefined) ?
Sm TGR block: -33.2%; SARS PLpro yeast: -3.7%; HCMV antiviral: -6.8; Pf growth 96h: 4.65µM*; Pf growth 48h: 9.28µM*; HCV inh: 1.0%

Results for COC(=O)c1nc(Cl)c(Cl)c(N)c1Cl ?
Sm TGR block: 0.1%; SARS PLpro yeast: 2.8%; HCMV antiviral: -23.8; Pf growth 96h: 24.6%; Pf growth 48h: 10.4µM*; HCV inh: 17.3%

What do the screens show for `COc1cc(/C=C2/NC(=O)N(CC(=O)Nc3ccc(C)cc3)C2=O)ccc1Oc1ccc([N+](=O)[O-])cn1`?
SARS PLpro yeast: -0.3%; HCMV antiviral: -21.6; Pf growth 96h: 14.9%; Pf growth 48h: 5.9%; HCV inh: -0.9%

What do the screens show for `CCN1CCN(c2c(Cl)cccc2NC(=O)c2cc3ccccc3o2)CC1`?
HCMV antiviral: -15.4; HCV inh: inconclusive

What do the screens show for `O=S(=O)(Nc1ccccc1)c1cccc2nsnc12`?
Sm TGR block: 2.9%; SARS PLpro yeast: inconclusive; HCMV antiviral: 22.0; Pf growth 96h: 8.28µM*; Pf growth 48h: 5.4%; HCV inh: -4.8%

How did O=C1NC(NS(=O)(=O)c2ccccc2)(C(F)(F)F)C(=O)N1Cc1ccccc1 (centres undefined) do in these assays?
Sm TGR block: 0.2%; SARS PLpro yeast: 8.3%; HCMV antiviral: 4.9; Pf growth 96h: inconclusive; Pf growth 48h: -1.3%; HCV inh: 5.8%

How did O=C(NCCC(=O)N1CCCCCCC1)c1ccc(Br)cc1 do in these assays?
Sm TGR block: 1.1%; SARS PLpro yeast: -0.4%; HCMV antiviral: -3.8; Pf growth 96h: 10.4µM*; Pf growth 48h: 13.1µM*; HCV inh: 7.9%

What do the screens show for `Cc1ccc(-n2nc(-c3ccco3)cc2C(=O)O)c(C)c1`?
Sm TGR block: 11.2µM*; SARS PLpro yeast: 5.1%; HCMV antiviral: -27.4; Pf growth 96h: -4.5%; Pf growth 48h: 40.7%; HCV inh: 22.0%

How did COc1ccccc1N1CCN(CCCCNC(=O)c2ccc3ccccc3c2)CC1 do in these assays?
Sm TGR block: 8.1%; HCMV antiviral: -6.7; Pf growth 96h: 4.15µM*; Pf growth 48h: inconclusive; HCV inh: inconclusive

Results for Cc1ccc(NC(=O)CCl)c(C)c1 ?
Sm TGR block: 25.1µM*; SARS PLpro yeast: 19.2%; HCMV antiviral: -24.3; Pf growth 96h: 10.4µM*; Pf growth 48h: 1.85µM*; HCV inh: inconclusive

How did CN1C(=O)C(C)(C)c2cc(S(=O)(=O)N3CCC(C(=O)NCc4ccc(Cl)cc4)CC3)ccc21 do in these assays?
Sm TGR block: 0.2%; SARS PLpro yeast: -5.7%; HCMV antiviral: -27.5; Pf growth 96h: inconclusive; Pf growth 48h: inconclusive; HCV inh: inconclusive

What do the screens show for `CCOC(=O)c1cnc2ccc(OC)cc2c1Nc1ccc(N2CCN(C)CC2)cc1`?
Sm TGR block: -13.2%; SARS PLpro yeast: -0.4%; HCMV antiviral: 7.9; Pf growth 96h: 0.928µM*; Pf growth 48h: 1.65µM*; HCV inh: inconclusive

What do the screens show for `C=CC(=O)NC(C)(C)CCN1CCOCC1`?
Sm TGR block: -10.5%; SARS PLpro yeast: 1.5%; HCMV antiviral: 3.7; Pf growth 96h: 27.8%; Pf growth 48h: 0.928µM*; HCV inh: 13.4%

How did c1ccc(-n2ncc3c(NCCN4CCOCC4)ncnc32)cc1 do in these assays?
Sm TGR block: -0.9%; SARS PLpro yeast: 6.3%; HCMV antiviral: 116.7; Pf growth 96h: 11.7µM*; Pf growth 48h: 84.8%; HCV inh: -0.6%

Results for CCc1nnc(NS(=O)(=O)c2ccc(NCc3ccccc3O)cc2)s1 ?
Sm TGR block: 3.7%; SARS PLpro yeast: -1.6%; HCMV antiviral: 13.1; Pf growth 96h: 3.29µM*; Pf growth 48h: 17.5%; HCV inh: 24.0%

Results for Nc1ccc2c(c1)C(O)c1cccc(C(=O)O)c1-2 (centres undefined) ?
HCMV antiviral: 0.9; HCV inh: 3.7%

What do the screens show for `O=C(/C=C/c1ccccc1[N+](=O)[O-])N1CCN(c2ccc(F)cc2)CC1`?
SARS PLpro yeast: -0.4%; HCMV antiviral: inconclusive; Pf growth 96h: 55.9%; Pf growth 48h: -7.6%; HCV inh: -10.7%

What do the screens show for `O=C1NC(c2cccc([N+](=O)[O-])c2)=CCN1c1ccccc1O`?
Sm TGR block: 44.7µM*; SARS PLpro yeast: 6.9%; HCMV antiviral: -27.5; Pf growth 96h: -25.0%; Pf growth 48h: inconclusive; HCV inh: 6.6%

What do the screens show for `CCOC(=O)C1(Cc2cccc(OC)c2)CCN(Cc2cnc(C)s2)CC1`?
Sm TGR block: -22.1%; SARS PLpro yeast: -0.8%; HCMV antiviral: 25.2; Pf growth 96h: 9.28µM*; Pf growth 48h: inconclusive; HCV inh: -23.6%

Results for CCCCOc1ccc(C(=O)CCN2CCCCC2)cc1 ?
Sm TGR block: 0.316µM*; SARS PLpro yeast: -48.6%; HCMV antiviral: -9.1; Pf growth 96h: -0.8%; Pf growth 48h: -13.6%; HCV inh: 1.2%[8.37 µM]

Results for CN(Cc1cccc2cnccc12)C(=O)c1cc(COc2ccc(F)cc2F)on1 ?
Sm TGR block: -3.9%; SARS PLpro yeast: -12.3%; HCMV antiviral: -60.1*; Pf growth 96h: 3.3%; Pf growth 48h: inconclusive; HCV inh: 8.91µM*

How did CCCC(NC(=O)C(C)NC(=O)CO/N=C1\C=C2CCC3C4CCC(C(C)=O)[C@@]4(C)CCC3[C@@]2(C)CC1)C(=O)O (some centres undefined) do in these assays?
Sm TGR block: inconclusive; SARS PLpro yeast: 0.9%; HCMV antiviral: 9.5; Pf growth 96h: 7.3%; Pf growth 48h: 0.1%; HCV inh: 18.7%

Results for COc1cccc(N2CCN(c3c(C#N)c(C(F)(F)F)nn3C)CC2)c1 ?
Sm TGR block: 16.6%; SARS PLpro yeast: -10.1%; HCMV antiviral: -94.3*; Pf growth 48h: inconclusive; HCV inh: inconclusive

Results for Cc1ccc(-c2csc(NC(=O)c3ccc(C)o3)n2)cc1 ?
Sm TGR block: 1.9%; SARS PLpro yeast: -64.2%; HCMV antiviral: -8.5; Pf growth 96h: -0.7%; Pf growth 48h: 19.3%; HCV inh: inconclusive

Results for CC(=O)N1CCN(C2c3cccc4cccc(c34)C2NS(=O)(=O)c2ccccc2)CC1 (centres undefined) ?
Sm TGR block: -7.9%; SARS PLpro yeast: -3.0%; HCMV antiviral: -9.5; Pf growth 96h: 13.2%; Pf growth 48h: inconclusive; HCV inh: 15.9%

What do the screens show for `Cc1cc(C)c(NC(=O)CSc2n[nH]c(-c3ccccc3Cl)n2)c(C)c1`?
Sm TGR block: -4.4%; HCMV antiviral: -21.0
